{"source": "PubChem BioAssay AID2708", "about": "(National Center for Advancing Translational Sciences (NCATS), 2010)", "note": "The list shows a part of the results. Where a call stands in place of a potency, no number is given. Records with an inconclusive call do not appear. Activity calls are given as the source filed them. Calls follow the shape of the dose curve; as a rule, active = well fitted inhibition curve with a large enough effect; inconclusive = small, poorly fitted or top-dose-only effect; inactive = no such curve, though single readings can be large or run the other way. Peptide text beside a SMILES is read from it. * marks the point of attachment. Bz = O=C(c1ccccc1)*"}
{"biological_target": "ATP-dependent DNA helicase Q1 (Homo sapiens) (UniProt P46063)", "sequence (P46063 whole entry, looked up)": "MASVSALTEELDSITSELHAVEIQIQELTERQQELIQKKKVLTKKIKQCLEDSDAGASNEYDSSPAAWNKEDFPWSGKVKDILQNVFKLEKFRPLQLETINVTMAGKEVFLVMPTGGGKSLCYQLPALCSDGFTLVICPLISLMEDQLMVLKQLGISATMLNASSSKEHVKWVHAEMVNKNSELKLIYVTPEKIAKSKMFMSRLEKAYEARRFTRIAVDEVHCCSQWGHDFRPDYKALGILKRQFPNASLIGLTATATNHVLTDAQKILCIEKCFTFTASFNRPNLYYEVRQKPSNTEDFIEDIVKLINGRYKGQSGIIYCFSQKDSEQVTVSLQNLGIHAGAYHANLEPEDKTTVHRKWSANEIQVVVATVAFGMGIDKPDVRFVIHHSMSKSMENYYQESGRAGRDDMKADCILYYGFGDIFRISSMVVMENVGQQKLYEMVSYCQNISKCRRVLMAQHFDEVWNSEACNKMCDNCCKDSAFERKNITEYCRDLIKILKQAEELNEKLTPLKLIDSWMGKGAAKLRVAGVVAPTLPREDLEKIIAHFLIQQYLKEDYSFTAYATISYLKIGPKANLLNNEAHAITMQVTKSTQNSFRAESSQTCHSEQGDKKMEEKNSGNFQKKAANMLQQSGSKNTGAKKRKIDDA", "assay": "Confirmation qHTS Assay for Inhibitors of RecQ-Like Dna Helicase 1 (RECQ1); also: nearly all actives have a fitted effect of over 45% in size; also: potency is read from the fitted curve at half-maximal effect", "details": "RECQ1 helicase DNA unwinding, fluorescence; series mostly up to 229 µM", "text": "Survival of cells and the faithful propagation of the genome depend on elaborate mechanisms of detecting and repairing DNA damage. Treatment of advanced cancer relies on radiation therapy or chemotherapy, which kill cancer cells by causing extensive DNA damage. It is often found, that cancer cells develop resistance to therapy through enhanced activity of DNA repair functions; this has led to an increased interest in developing drugs that interfere with DNA repair, which could sensitize cancer cells to conventional therapy.\nThis validation qHTS assay pertains to human RECQ1, which is important in resolving abnormal DNA structures formed during replication or homologous recombination. Shutting down the expression of RECQ1 leads to chromosomal instability and higher radiation sensitivity in cultured cells.\nThe validation assay was a fluorescence quenching based kinetic qHTS for RECQ1 Helicase DNA unwinding. The activity was measured as ATP-dependent separation of a 20-bp DNA duplex extended by 30-nt single-stranded tails (forked duplex). The forked DNA substrate was tagged with rhodamine fluorophore (carboxytetramethyl rhodamine, TAMRA) and BHQ-2 (Black Hole Quencher 2) dark quencher. Strand separation results in an increase in the fluorescence of TAMRA (excitation 525 nm, emission 598 nm). This substrate construct operates in a red-shifted region where very few compound library members have been noted to fluoresce (PubChem AIDs 593 and 594). An additional feature of the assay is the inclusion of 2.5 ug/ml poly (dIdC), to reduce interference by compounds such as DNA intercalators, a major source of false inhibitors.\nOpher Gileadi, Structural Genomics Consortium, University of Oxford\nScreening Center PI: Austin, C.P.\nScreening Center: NIH Chemical Genomics Center [NCGC]\nThree uL of reaction buffer (25 mM Tris-HCl (pH 8.0), 5 mM NaCl, 2 mM MgCl2, 1mM DTT, 0.01% Tween- 20, and 2.5 ug/ml poly(dI-dC), including enzyme (50 nM RECQ1T1), were dispensed into a 1536-well Greiner black assay plate via solenoid-valve based nanoliter dispensers. Compounds (23 nl each in columns 5-48) and control (23 nl each in column 2 as dose-response) were transferred via a Kalypsys pintool equipped with a 1536-pin array. The plates were incubated for 15 min at room temperature, and then 1 ul of substrates (200 nM DNA and 2 mM ATP, final concentrations) was added to start the reaction. The plate was transferred into a ViewLux high-throughput CCD imager where the reaction progress was measured in a discontinuous kinetic mode (two reads spaced 2 hours apart, with intermediate room temperature incubation of the covered assay plate) by using standard red-fluorescence optics (excitation filter 525 nm, emission filter 598 nm). Enzyme-free and vehicle (DMSO) controls were included for signal normalization."}
{"smiles": "O=C(N/N=C/c1sc(N2CCCCC2)nc1-c1cccs1)c1cccnc1", "Potency": "inactive"}
{"smiles": "CC1Cc2ccccc2N1C(=O)CSc1nnc(-c2ccc(S(=O)(=O)N3CCCC3)cc2)n1C", "note": "(configuration not stated)", "Potency": "inactive"}
{"smiles": "O=C(CCn1nnc2ccccc2c1=O)N[C@@H](Cc1c[nH]c2ccccc12)C(=O)O", "Potency": "inactive"}
{"smiles": "COc1cc(C2C(C(=O)c3ccc(C)o3)=C(O)C(=O)N2CCc2ccccc2)ccc1O", "note": "(configuration not stated)", "Potency": "inactive"}
{"smiles": "O=C(NC(Cc1c[nH]c2ccccc12)C(=O)O)/C(=C/c1ccco1)NC(=O)c1ccccc1", "note": "(configuration not stated)", "Potency": "inactive"}
{"smiles": "c1ccc(CSc2nnc(-c3ccco3)c(-c3ccco3)n2)cc1", "Potency": "39.8 µM (active)"}
{"smiles": "COc1ccc(-c2nc3c(c(SCC(=O)Nc4ccc(C(=O)O)cc4)n2)Cc2ccccc2O3)cc1", "Potency": "2.89 µM (active)"}
{"smiles": "CC(C)(O)c1ccccc1CC[C@H](SCC1(CC(=O)O)CC1)c1cccc(/C=C/c2ccc3ccc(Cl)cc3n2)c1", "Potency": "40.8 µM (active)"}
{"smiles": "O=C(NCc1ccccc1)C1=C[C@@H](C2CCCCC2)C[C@@H](OCc2ccc(CO)cc2)O1", "Potency": "inactive"}
{"smiles": "Cc1ccccc1NC(=O)CN1C(=O)N/C(=C\\c2cccn2-c2cccc(C(=O)O)c2)C1=O", "Potency": "31.6 µM (active)"}
{"smiles": "CC1(C)OC2CC(=O)OC[C@@]23C1CC(=O)[C@]1(C)C3CC[C@@]2(C)C(c3ccoc3)OC(=O)C3O[C@@]321", "note": "(some centres not stated)", "Potency": "inactive"}
{"smiles": "Cc1ccc(C)n1C(Cc1ccccc1)C(=O)O", "note": "(configuration not stated)", "Potency": "22.4 µM (active)"}
{"smiles": "O=C(O)CCn1c(SCc2cc(=O)n3ccccc3n2)nc2ccsc2c1=O", "Potency": "inactive"}
{"smiles": "Oc1ccc(N=Cc2sc3ccccc3c2Cl)cc1", "Potency": "inactive"}
{"smiles": "CC(=O)Nc1ccc(Nc2c3ccccc3nc3ccccc23)cc1", "Potency": "22.4 µM (active)"}
{"smiles": "O=C(c1cc2c(s1)CCC2)N1CCN(c2ccccc2)CC1", "Potency": "39.8 µM (active)"}
{"smiles": "O=C(NC(Cc1ccccc1)C(=O)N1CCCC1C(=O)O)c1ccccc1", "note": "(stereo not drawn) (Bz-Phe-Pro-OH; configuration not given here)", "Potency": "inactive"}
